These results are taken from PubChem BioAssay AID652197 (Broad Institute, 2013).

Broadly, the inhibition is the relative decrease from the control value, in per cent.

Values joined by “and” are separate entries in the source; they are usually repeats but may differ in a detail not shown here. Identical values can stand only once. Among all 340,000 compounds or so, about 500 (0.15%) were called active. The sample holds actives, similar compounds and a random draw of the others, so the mix is not that of the screen. A number with no mark means an inactive call.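 The calls were made as follows: active = mean replicate inhibition of at least 30%, or all replicates individually reaching that 30% level; inactive = mean below 30% and not every replicate reaching it.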

Endoplasmic reticulum aminopeptidase 1 (Homo sapiens), sequence (Q9NZ08 whole entry, looked up): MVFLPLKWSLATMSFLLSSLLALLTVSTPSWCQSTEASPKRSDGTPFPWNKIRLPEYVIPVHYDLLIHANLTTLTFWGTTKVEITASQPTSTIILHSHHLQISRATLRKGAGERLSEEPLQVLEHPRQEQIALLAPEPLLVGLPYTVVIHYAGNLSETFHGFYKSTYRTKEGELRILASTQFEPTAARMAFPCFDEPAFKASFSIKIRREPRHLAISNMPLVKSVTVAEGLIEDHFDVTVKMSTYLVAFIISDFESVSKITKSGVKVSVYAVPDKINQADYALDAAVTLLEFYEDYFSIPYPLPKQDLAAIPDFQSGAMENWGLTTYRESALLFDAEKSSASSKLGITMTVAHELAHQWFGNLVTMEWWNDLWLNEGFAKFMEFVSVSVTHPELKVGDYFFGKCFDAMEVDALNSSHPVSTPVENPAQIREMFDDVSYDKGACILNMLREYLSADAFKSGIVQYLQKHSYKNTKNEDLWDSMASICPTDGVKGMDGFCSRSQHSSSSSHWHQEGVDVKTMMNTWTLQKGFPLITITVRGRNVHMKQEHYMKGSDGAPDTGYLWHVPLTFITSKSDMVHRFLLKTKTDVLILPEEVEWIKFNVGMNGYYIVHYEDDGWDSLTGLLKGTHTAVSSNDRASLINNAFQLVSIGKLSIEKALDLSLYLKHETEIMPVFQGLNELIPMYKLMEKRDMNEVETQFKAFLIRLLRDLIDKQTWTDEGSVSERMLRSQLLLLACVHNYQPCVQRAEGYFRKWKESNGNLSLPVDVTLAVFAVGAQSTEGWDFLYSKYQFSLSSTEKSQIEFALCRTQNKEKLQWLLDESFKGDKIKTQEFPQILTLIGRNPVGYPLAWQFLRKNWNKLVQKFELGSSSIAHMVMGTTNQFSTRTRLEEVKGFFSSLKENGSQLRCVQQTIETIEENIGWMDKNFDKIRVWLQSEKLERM

This assay has as its target Endoplasmic reticulum aminopeptidase 1 (Homo sapiens) (UniProt Q9NZ08). In words: inhibition of ERAP1 peptide trimming enzyme – biochemical, single point, plate reader, primary screen (AID 652197).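 Also: 0% = neutral control wells and 100% = L-leucinethiol positive control wells.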 Particulars: recombinant ERAP1, Leu-AMC fluorescence, 60 min; at 10.7 µM; stronger effect = higher value.
Consider `COc1ccc(S(=O)(=O)Nc2ccc3c(c2)C(=O)N([C@@H](C)CO)C[C@H](C)[C@H](CN(C)S(=O)(=O)c2c(C)noc2C)OCCCC[C@@H](C)O3)cc1`, for which the inhibition is -3.22%.
In the case of `CC(=O)O[C@H]1CC[C@@]2(C)[C@@H](CC[C@@H]3[C@@H]2CC[C@]2(C)[C@@H](C(C)(C)O)C[C@@H]32)C1` it was -4.42%.
With `COC(=O)/C=C\C(=O)Nc1cccc([N+](=O)[O-])c1` the figure was 33.8% (active); with `CC(C)NC(=O)N[C@H]1CC[C@@H](CC(=O)NCc2ccc(Oc3ccccc3)cc2)O[C@@H]1CO`, -0.517%.
Regarding `O=C(c1cccc(F)c1)N1CC[C@@H]2[C@H](CO)Nc3ccc(-c4ccccc4)cc3[C@@H]21`, the inhibition was -0.032%.
`COc1ccc(C(=O)NCc2nnc(SCCOc3ccccc3)n2C)cc1`: the inhibition is 31.3% (active).
For the molecule `Cn1c(=O)[nH]c(=O)c2c1[nH]c(=S)n2Cc1ccccc1`, the inhibition was 30.6% (active).
With `O=S(=O)(c1ccc(F)cc1)N1CC[C@@H]2[C@@H](CO)Nc3ccc(-c4ccccc4F)cc3[C@@H]21` the figure was 1%; with `COc1ccc(CCn2c(=N)c(C(=O)NCC3CCCO3)cc3c(=O)n4cccc(C)c4nc32)cc1OC` (stereo unspecified), 1.75%; with `COc1ccc(NC(=O)N2CC(=O)N3[C@H](CO)[C@@H](c4ccc(-c5ccc(C)cc5)cc4)[C@H]3C2)cc1`, 1.13%.
With `C[C@@H]1CN([C@@H](C)CO)C(=O)c2cc(NC(=O)C3CCCCC3)ccc2O[C@@H](C)CCCCO[C@H]1CN(C)C(=O)CCC(F)(F)F` the figure was -1.11%; with `O=C(Nc1cc(F)ccc1F)N[C@H]1CC[C@@H](CCn2cc(C3CCCC3)nn2)O[C@@H]1CO`, 0.545%; with `O=C(C[C@@H]1CC[C@H](NC(=O)CN2CCOCC2)[C@@H](CO)O1)NCCc1ccccc1`, 0.528%.
For the molecule `Nc1nc2c(ncn2[C@@H]2O[C@H](C(=O)N[C@H](Cc3ccccc3)C(=O)NCC3CCCCC3)[C@@H](O)[C@H]2O)c(=O)[nH]1`, the inhibition is 2.44%.
Consider `Cc1noc(C)c1C(=O)N(C)C[C@H]1OCc2ccccc2-c2c(n(C)c3ccccc23)C(=O)N([C@@H](C)CO)C[C@H]1C`, for which the inhibition is -0.288%.
With `O=C(C[C@H]1CC[C@H]2[C@@H](COC[C@H](O)CN2S(=O)(=O)c2cccc(F)c2)O1)NC1CCC1`, the inhibition is -1.89%.
In the case of `C[C@H]1CN([C@@H](C)CO)C(=O)Cc2cc(NC(=O)c3ccncc3)ccc2O[C@@H]1CN(C)C(=O)Nc1ccccc1` it was 1.04%; in that of `Cc1cc2c(nc1C)CCCN2C`, 56.4% (active); in that of `Cc1noc(C)c1S(=O)(=O)Nc1ccc2c(c1)C(=O)N([C@H](C)CO)C[C@H](C)[C@H](CN(C)C(=O)CCC(F)(F)F)OCCCC[C@H](C)O2`, 0.261%.
In the case of `Cc1ccc2[nH]c(=O)c(CN(C)S(=O)(=O)c3cccc4nonc34)cc2c1` it was 0.344%; in that of `C[C@@H](NC(=O)C[C@H]1C=C[C@@H](NC(=O)CN2CCOCC2)[C@@H](CO)O1)c1ccccc1`, 9%.
Consider `CC(C)NC(=O)N1[C@H](CO)[C@H](c2ccccc2)C12CN(C(=O)Cc1cccnc1)C2`, for which the inhibition was 0.883%.
In the case of `CN(C)Cc1cn(CC[C@H]2CC[C@@H](NS(=O)(=O)c3ccccc3)[C@H](CO)O2)nn1` it was -0.48%; in that of `COc1ccc2c3c(n(C)c2c1)[C@@H](CO)N(C(=O)CN1CCOCC1)CC31CCN(C(=O)C2CC2)CC1`, -0.976%; in that of `COc1ccc(NC(=O)Nc2ccc3c(c2)C(=O)N([C@@H](C)CO)C[C@@H](C)[C@H](CN(C)S(=O)(=O)c2cccs2)O3)cc1`, 2.02%.
`Cc1nc2cccnc2nc1C`: the inhibition was 1.29%.
Turning to `CC(=O)N(C)C[C@H]1[C@H](c2ccc(C3=CCCCC3)cc2)[C@H](CO)N1CC1CC1`, the inhibition is 2.34%.
`COc1cccc(-c2ccc([C@@H]3[C@@H](CO)N4C(=O)CN(C(=O)C5CCCCC5)C[C@H]34)cc2)c1`: the inhibition is -0.992%.
`CO[C@@H]1CC[C@@H]2CCOc3ccc(C#N)cc3C(=O)N(C)C[C@@H](OC)[C@@H](C)C(=O)N(C)C[C@H]1O2`: the inhibition was -4.56%.
For the molecule `O=C(OCC(=O)c1c[nH]c2ccccc12)c1cccc(O)c1`, the inhibition is -0.958%.
`COc1ccc(NC(=O)N(C)C[C@@H]2OCCCC[C@H](C)Oc3ccc(NS(=O)(=O)c4cccs4)cc3C(=O)N([C@@H](C)CO)C[C@@H]2C)cc1`: the inhibition is -4.78%.
For `COc1ccc2c3c([nH]c2c1)[C@H](CO)N(C(=O)C1CCC1)CC31CCN(Cc2cccc(F)c2)CC1`, the inhibition was 0.436%.
As for `O=C(NCCCNCc1ccccc1)c1ccc(/C=N/O)nc1`, the inhibition was 4.32%.
In the case of `CO[C@@H]1CC[C@@H]2CCOc3c(C#N)cccc3C(=O)N(C)C[C@H](C)C(=O)N(C)C[C@H]1O2` it was 0.999%; in that of `CCN(CC)CCn1cnc2c1c(=O)[nH]c(=O)n2Cc1ccccc1`, -0.129%.
On to `C[C@@H]1CN([C@H](C)CO)C(=O)c2cc(NC(=O)c3ccncc3)ccc2O[C@@H](C)CCCCO[C@@H]1CN(C)CC1CC1`, for which the inhibition was -0.674%.
Turning to `Cc1ccc(-c2ccccc2[C@H]2[C@@H](C#N)N(c3ncc(-c4ccccc4)s3)[C@@H]2CO)cc1`, the inhibition is -2.75%.
On to `Cc1ccc(COC(=O)CN2C(=O)NC3(CCCC3)C2=O)cc1`, for which the inhibition is -3.32%.
In the case of `O=C(OCC(=O)N1CCN(C(=O)c2ccco2)CC1)c1ccc(Cl)c(Cl)c1`, the inhibition is 0.999%.
Take `O=C(Nc1ccccc1F)N[C@@H]1CC[C@@H](CCNC(=O)C2CC2)O[C@H]1CO`: the inhibition is -0.77%.
`CN1CCCCC(NC(=O)C(C)(C)C)C1=O` (stereo unspecified): the inhibition was -3.81%.
On to `COc1ccccc1C#Cc1ccc([C@@H]2[C@H](CO)N3CCCCN(CCC(F)(F)F)C[C@@H]23)cc1`, for which the inhibition is -1.03%.
Turning to `O=C1CN(C(=O)CN2C(=O)NC3(CCCCC3)C2=O)c2ccccc2N1`, the inhibition is -1.69%.
Regarding `COc1ccc(CN(C)C[C@H]2OCCCC[C@H](C)Oc3ccc(NS(=O)(=O)c4ccc(C)cc4)cc3C(=O)N([C@@H](C)CO)C[C@H]2C)cc1`, the inhibition is 0.631%.
`CCCNC(=O)Nc1ccc2c(c1)OC[C@H](C)N(C(=O)C1CCC1)C[C@H](C)[C@@H](OC)CN(C)C2=O`: the inhibition is 2.58%.
Take `CCC(=O)N1CC2(C1)[C@@H](c1ccc(C3=CCCC3)cc1)[C@@H](CO)N2C(=O)COC`: the inhibition was -3.58%.
Turning to `O=C(Nc1ccccc1F)N1CC(=O)N2[C@@H](CO)[C@H](c3ccc(C#CC4CCCC4)cc3)[C@@H]2C1`, the inhibition is -1.61%.
On to `Cc1noc(C)c1NC(=O)Nc1ccc2c(c1)C(=O)N([C@H](C)CO)C[C@H](C)[C@@H](CN(C)S(C)(=O)=O)OCCCC[C@H](C)O2`, for which the inhibition is -4.94%.
On to `CCC(=O)N1CCC2(CC1)CN(S(C)(=O)=O)[C@@H](CO)c1c2c2ccc(OC)cc2n1C`, for which the inhibition was -0.517%.
In the case of `CO[C@@H]1CN(C)C(=O)c2ccc(NC(=O)Nc3cc(F)ccc3F)cc2OC[C@@H](C)N(C)C[C@@H]1C` it was 2.65%.
In the case of `O=C(C[C@H]1CC[C@H]2[C@@H](COC[C@@H](O)CN2CC2CCCC2)O1)NCC1CC1` it was -1.66%.
As for `O=C(C1CCC1)N1CC(=O)N2[C@H](C1)[C@@H](c1ccc(-c3ccccc3F)cc1)[C@@H]2CO`, the inhibition is -0.661%.
As to `O=C(CCN1CCCCC1)NCC[C@@H]1CC[C@H](NS(=O)(=O)c2cccc(Cl)c2)[C@H](CO)O1`, the inhibition is -1.39%.
Turning to `COc1ccc2c3c(n(C)c2c1)[C@@H](CO)N(C(=O)Nc1cccc(F)c1)CC31CCN(Cc2nccs2)CC1`, the inhibition was -1.39%.
On to `C/C=C/c1ccc(C2[C@H]3CNC[C@@H]2N3C(=O)Nc2cc(F)ccc2F)cc1` (stereo partly specified), for which the inhibition is 0.659% and 1.15%.
`C/C=C/c1ccc2c(c1)O[C@H](CN(C)Cc1cccc(F)c1)[C@H](C)CN([C@H](C)CO)S2(=O)=O`: the inhibition is 3.38%.
Consider `C[C@@H]1CN([C@@H](C)CO)C(=O)c2c(c3ccccc3n2C)-c2ccccc2CO[C@@H]1CN(C)Cc1ccc2c(c1)OCCN2C`, for which the inhibition is 2.84%.
For `O=C(Nc1ccccc1F)N1CC(=O)N2[C@H](CO)[C@H](c3ccc(C#CC4CC4)cc3)[C@@H]2C1`, the inhibition was -1.09%.
Regarding `C[C@@H]1CN([C@H](C)CO)C(=O)c2cc(NS(C)(=O)=O)ccc2O[C@H]1CN(C)C(=O)Nc1cccc2ccccc12`, the inhibition was 0.237%.
As to `COc1ccc(CC2c3cc(OC)c(OC)cc3CC[N+]2(C)CCC(=O)OCCCCCOC(=O)CC[N+]2(C)CCc3cc(OC)c(OC)cc3C2Cc2ccc(OC)c(OC)c2)cc1OC` (stereo unspecified), the inhibition is -5.26%.
`CCNC(=O)Nc1ccc2c(c1)C(=O)N(C)[C@H]1CC[C@@H](CC(=O)N[C@@H](C)c3ccccc3)O[C@H]1CO2`: the inhibition was -1.42%.
For `COc1ccc2c3c([nH]c2c1)[C@@H](CO)N(S(C)(=O)=O)CC31CN(CC2CC2)C1`, the inhibition is -2.67%.
Turning to `CNC(=O)C[C@H]1CC[C@@H]2[C@H](COc3ccc(NC(=O)Nc4ccc(F)c(F)c4)cc3C(=O)N2C)O1`, the inhibition was 0.113%.
In the case of `C[C@@H]1CCCCO[C@@H](CN(C)S(=O)(=O)c2cccs2)[C@H](C)CN([C@H](C)CO)C(=O)c2cc(NC(=O)CCCN(C)C)ccc2O1` it was 0.521%.
As for `Cc1cccn2c(=O)c3cc(C(=O)NCCN4CCOCC4)c(=N)n(Cc4cccnc4)c3nc12`, the inhibition is 54.5% (active).
Regarding `O=C(C[C@H]1C=C[C@H](NC(=O)Nc2cc(F)ccc2F)[C@@H](CO)O1)NCc1ccccn1`, the inhibition was -1.22%.
